NPYLR7 agonist – agonists of mosquito NPYLR7 receptor, primary screen, cell-based, Aedes aegypti, calcium fluorescence, mosquito biting behavior. HEK293T NPYLR7/Galpha15, GCaMP6s calcium fluorescence. AID 1259423, 2018. hit rate 0.15% among 270,000. Aedes aegypti neuropeptide Y-like receptor 7 (NPYLR7). activation, % at 10 µM; in the data active = activation above about 40%;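 also: 0% = vehicle and 100% = reference agonist at the receptor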
mcGAS lum – cyclic GMP-AMP synthase inhibitors, mouse, primary biochemical chemiluminescence; Q8C6L5; hit rate 0.15% among 160,000; inhibition, % at 12.5 µM; recombinant cGAS, Kinase-Glo ATP depletion luminescence;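 also: 0% = negative control wells and 100% = reference inhibitor with no enzyme activity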
hcGAS inh – Primary biochemical luminescence assay for human cyclic GMP-AMP synthase inhibitors; Q8N884; recombinant h-cGAS, ATP depletion, Kinase-Glo luminescence; inhibition, % at 12.5 µM; hit rate 0.081% among 290,000;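 also: 0% = vehicle reaction and 100% = reaction without DNA for no activity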
Target sequence (Q8N884 whole entry, looked up): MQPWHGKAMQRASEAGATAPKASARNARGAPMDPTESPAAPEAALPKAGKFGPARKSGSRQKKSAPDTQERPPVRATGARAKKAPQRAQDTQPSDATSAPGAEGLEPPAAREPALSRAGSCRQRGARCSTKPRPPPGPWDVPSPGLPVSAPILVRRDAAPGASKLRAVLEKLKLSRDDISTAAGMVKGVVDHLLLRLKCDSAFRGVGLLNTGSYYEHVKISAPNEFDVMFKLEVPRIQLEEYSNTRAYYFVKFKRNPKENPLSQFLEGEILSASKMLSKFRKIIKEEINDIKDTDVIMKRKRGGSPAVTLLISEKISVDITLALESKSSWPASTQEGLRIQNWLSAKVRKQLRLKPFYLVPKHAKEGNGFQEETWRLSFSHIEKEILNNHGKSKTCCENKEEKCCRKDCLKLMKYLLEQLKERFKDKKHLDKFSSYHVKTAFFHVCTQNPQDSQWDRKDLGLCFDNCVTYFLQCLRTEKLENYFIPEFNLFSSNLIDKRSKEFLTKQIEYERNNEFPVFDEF
Numbers without * were called inactive; . = no result given. A selection: hits, their analogues and other compounds. The true share with any hit is near 0.3%. Rule as the data show it, unless noted: active = inhibition above about 40%; inactive = the rest.

SMILES	NPYLR7 agonist	mcGAS lum	hcGAS inh
CCCCN(CC(=O)Nc1c(-c2ccccc2)c(C)nn1-c1ccccc1C)S(=O)(=O)c1ccc(F)cc1	48*	-5	-2
CC(C)Oc1cccc(Nc2cc3c(cn2)cc(-c2cnn(C)c2)n3C)c1	-15	-7	-4
O=C(CCl)Nc1ccc([N+](=O)[O-])cc1Cl	-1	60*	-7
Cc1cc(C)nc(SCc2cc(=O)n3[nH]c(C)c(-c4ccccc4)c3n2)n1	-3	.	-11
C#CCN1C(=O)SC(=Cc2ccc(N3CCCCC3)o2)C1=O	122*	-3	-7
CCC(CC)NC(=O)c1nc2nc(C)cc(C)n2n1	4	.	-7
CCN1/C(=C\C(=C2\C(=O)N(C)C(=S)N2C)c2ccccc2)Sc2ccccc21	-2	.	-2
O=C(N[C@@H]1CCCCC1NC(=O)C1CCCN(S(=O)(=O)c2ccc(Cl)cc2)C1)c1ccc(F)cc1 (stereo partly drawn)	28	-8	-7
CCOC(=O)Cc1cnc(C)[nH]c1=O	4	-2	-3
O=C1NC(=S)SC1=Cc1ccc(Cl)cc1	-9	55*	11
COc1cccc(C(=O)NC(C(=O)N2CCCC2)C2CCN(C(=O)Cc3ccccc3)CC2)c1 (stereo not drawn)	3	-4	-6
CN1CCN(c2cc(Cl)nc(SCc3ccc(C(=O)NCCN4CCCC4)cc3)n2)CC1	12	8	69*
COc1ccccc1-c1coc2c(CN3CC4CC(C3)c3cccc(=O)n3C4)c(O)ccc2c1=O (stereo not drawn)	9	-9	-6
N#CC(=CC1C(=O)N(c2c(Cl)cccc2Cl)c2ccccc21)C(N)=NCc1ccccc1 (stereo not drawn)	-11	.	-4
CNc1cc(-c2ccc(CN)cn2)c2cc[nH]c2n1	24	-10	-2
COc1ccc2c(c1)CC1=C2CCC2(C)C(=O)CCC=C12 (stereo not drawn)	-1	-6	2
CN(C(=O)Cc1ccccc1)c1c(F)cccc1C(=O)O	2	-6	-1
FC(F)(F)c1cc(-c2ccccc2)nc2ncnn12	3	-7	-4
COc1cc(C=C2C(=O)N(C)C(=O)N(C)C2=O)cc([N+](=O)[O-])c1O	-20	46*	11
Cn1c(-c2cccc(C(F)(F)F)c2)cc2cnc(Nc3ccccn3)cc21	-4	-3	-2
[O-][n+]1c(-c2ccc(Br)cc2)nc2ccc(Br)cn21	-7	-7	-5
CC(=O)NCC(=O)N1CCN(Cc2ccc(-c3noc(-c4cccnc4)n3)cc2)CC1	6	2	3
O=C(Nc1ccc(-c2cccc(-c3ccc4c(c3)OCCO4)n2)cc1)c1cccnc1Cl	19	-4	-5
CC(=O)c1ccc(-n2c(=O)c3ccccc3c3ccccc3c2=O)cc1	4	.	-6
CC(C(=O)O)N1C(=O)/C(=C/c2ccc([N+](=O)[O-])cc2)SC1=S (stereo not drawn)	-2	39	-1
SMILES	NPYLR7 agonist	mcGAS lum	hcGAS inh
CCOC(=O)C1CCCN(CC(=O)N2N=C(c3ccccc3Cl)CC2c2ccc(Cl)cc2)C1 (stereo not drawn)	42*	0	2
CCOC(=O)CCC(=O)N1CCN(C(=O)c2cc3ccoc3n2Cc2ccc(C)cc2)CC1C (stereo not drawn)	8	-3	-4
COc1ccc(C)cc1-n1c(SCC(=O)O)nnc1-c1cc(C)nn1C	8	-9	44*
O=C(NCC1CCCO1)c1cccnc1N1CCN(S(=O)(=O)c2ccc(Cl)s2)CC1 (stereo not drawn)	-6	-4	-1
O=C(O)CN1C(=O)/C(=C/c2c(F)cccc2Cl)SC1=S	-4	-1	-3
O=c1oc2cc(O)ccc2cc1-c1nc2ccccc2s1	140*	-3	-2
CC1OC2(O)CCCCC2C(C#N)(C(N)=O)C1(C#N)C#N (stereo not drawn)	-4	.	-3
CCOc1ccc2nc(Nc3nc(C)c(C)c(C)n3)nc(C)c2c1	10	-5	-4
Cc1ccc(-c2nc3nc(N)n(C)c(=O)c3[nH]c2=O)cc1	136*	-8	-6
COC(=O)c1cnc(/C=C/c2cc(C)c(O)c(C)c2)s1	46*	.	-6
CCCCCn1c(=O)c2c(nc3n2CCN3c2ccccc2)n(C)c1=O	4	.	-5
COc1cccc(C=NNC(=O)c2[nH]nc3c2CCc2ccccc2-3)c1	4	-6	-3
Cc1ccc(C(C)NC(=O)CCc2ccc(C#N)cc2)o1 (stereo not drawn)	1	.	-8
Cc1cc(O)c(CN2CCN(C)CC2)c2c1C(=O)/C(=C/c1cccs1)O2	49*	-6	-2
C[C@@H](NC(=O)CN1Cc2ccc(N3CCOCC3)nc2C1=O)c1ccccc1	61*	-6	-5
O=S1(=O)CCC(c2nnc(C3(c4cccc(Br)c4)CCOCC3)o2)C1 (stereo not drawn)	6	-12	-5
O=C1C(Sc2ncn[nH]2)=CC(=NS(=O)(=O)c2ccccc2)c2ccccc21	9	51*	38
CNc1nc(NCc2ccccc2)c2sccc2n1	8	.	-7
Cc1cc(=O)[nH]c2n[nH]c(=S)n12	-4	.	28
O=C1C(=Cc2ccc(OC(F)F)cc2OC(F)F)Oc2cc(O)ccc21	41*	.	-5
O=c1[nH]c2cc(Cl)c(Br)cc2o1	-3	42*	24
CCCNc1nc2ccccn2c(=O)c1C=C1SC(=S)N(CC(C)C)C1=O	2	.	-13
CCCN1C(=O)C(c2c(CC)[nH]n(-c3ccccc3)c2=O)=C(c2c(C)[nH]c3ccccc23)C1=O	.	-10	-20
CCOC(=O)c1nn(-c2ccc(F)cc2)c(=O)cc1OC	6	.	0
O=C(CN1C(=O)SC(=Cc2ccc(N3CCCCCC3)o2)C1=O)N1CCCCCC1	45*	.	-3
SMILES	NPYLR7 agonist	mcGAS lum	hcGAS inh
COC(=O)c1cc2c(s1)CCC2	7	-5	-5
Cc1cc(O)c(CN2CCN(CCO)CC2)c2c1C(=O)/C(=C/c1ccccc1)O2	16	-6	-5
COC(=O)CCC(=O)c1ccc(Br)s1	-3	-4	-6
c1ccc(CN2CCC(c3nnc4n3CCCCC4)CC2)cc1	5	.	-3
CCC(=O)Nc1c(Cl)cc(S(N)(=O)=O)cc1Cl	6	.	-9
CC(C)CN(CC(=O)N(Cc1ccc(F)cc1)Cc1ccco1)Cc1ccc(F)c(F)c1	4	-7	-3
CC(C)CN1C(=O)SC(Nc2ccccc2)C1=O (stereo not drawn)	16	-5	-8
COc1ccc(C(C)NS(=O)(=O)c2ccc(Cl)cc2C(F)(F)F)cc1F (stereo not drawn)	107*	.	2
C=C(C)Cn1c(C(=O)N2CCN(C(=O)CCC(=O)OCC)C(C)C2)cc2ccoc21 (stereo not drawn)	57*	-7	-10
COc1ccc(/C=C2\Oc3c(ccc4c3CN(Cc3ccncc3)CO4)C2=O)cc1	67*	-3	1

High-throughput results as filed in PubChem.
